Of roughly 7,900 targets only a part is listed; those with a hit were picked by preference. About 0.6% of all pairs of compound and target were hits.
Experiments:
Experiment in all cases: log2 fold change, soluble protein after heating vs DMSO (PISA); higher = thermal stabilisation; K562 cells, 10 uM, 30 min; active = over 0.2 and 3.5 SD of the protein, either way, in both replicates (recomputed)
[1] = compound: C#Cc1cccc(Nc2ncnc3cc(OCCOC)c(OCCOC)cc23)c1 [erlotinib]
Method in brief: (§1)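 Soluble protein was defined as the supernatant after 21,000xg for 90 min. It came from K562 cells at 2×10^6 cells/mL given 10 μM compound for 30 min, heated in aliquots for 3 min across 48°C-58°C, pooled, and extracted in PBS with 0.5% NP-40 at 4°C, and was quantified by TMTpro 16plex LC-MS/MS with equalised channel sums. Thermal stability against control samples, from duplicates, is reported as log2 fold change.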

[2] = compound: C/C(=N\NC(=O)C1=CC(=CC=C1)S(=O)(=O)N2CCOCC2)/C3=C(C=CC(=C3)Cl)O
Method in brief: as §1

[3] = compound: C1=CC(=C(C=C1Cl)C2=NC3=NC=CN=C3C(=N2)NC4=CC=NC=C4)F
Method in brief: as §1

[4] = compound: C1=CC(=CC=C1C2=NC3=C(N2)C=C(C=C3)C(=O)N)OC4=CC=C(C=C4)Cl
Method in brief: as §1

[5] = compound: C1=CC2=C(C=CC(=C2)/C=C\3/C(=O)NC(=NCC4=CC=CS4)S3)N=C1
Method in brief: as §1

[6] = compound: C1=CC2=NC=CN=C2C=C1/C=C/3\C(=O)NC(=O)S3
Method in brief: as §1

[7] = compound: C1=CC=C(C=C1)C2=NC(=C(N2)C3=CC=NC=C3)C4=CC(=C(C=C4)Cl)O
Method in brief: as §1

[8] = compound: C1=CC=C2C(=C1)C3=NNC4=CC=CC(=C43)C2=O
Method in brief: as §1

[9] = compound: C1CCN(C1)C(=O)NC2=CC=CC(=C2)NC3=NC=C(C(=N3)NCCC4=CN=CN4)Br
Method in brief: as §1

[10] = compound: C1CN(CCC1(CC2=CC=C(C=C2)Cl)N)C3=NC=NC4=C3C=CN4
Method in brief: as §1

Measured: log2 fold change

DLD (UniProt P09622)
inactive: [1] 0.001 | [2] -0.018 | [3] 0.044 | [4] -0.083 | [5] -0.007 | [6] -0.018 | [7] 0.032 | [8] -0.018 | [9] 0.031 | [10] 0.054

EXOC8 (UniProt Q8IYI6)
Sequence of UniProt Q8IYI6 (Q8IYI6 whole entry, looked up): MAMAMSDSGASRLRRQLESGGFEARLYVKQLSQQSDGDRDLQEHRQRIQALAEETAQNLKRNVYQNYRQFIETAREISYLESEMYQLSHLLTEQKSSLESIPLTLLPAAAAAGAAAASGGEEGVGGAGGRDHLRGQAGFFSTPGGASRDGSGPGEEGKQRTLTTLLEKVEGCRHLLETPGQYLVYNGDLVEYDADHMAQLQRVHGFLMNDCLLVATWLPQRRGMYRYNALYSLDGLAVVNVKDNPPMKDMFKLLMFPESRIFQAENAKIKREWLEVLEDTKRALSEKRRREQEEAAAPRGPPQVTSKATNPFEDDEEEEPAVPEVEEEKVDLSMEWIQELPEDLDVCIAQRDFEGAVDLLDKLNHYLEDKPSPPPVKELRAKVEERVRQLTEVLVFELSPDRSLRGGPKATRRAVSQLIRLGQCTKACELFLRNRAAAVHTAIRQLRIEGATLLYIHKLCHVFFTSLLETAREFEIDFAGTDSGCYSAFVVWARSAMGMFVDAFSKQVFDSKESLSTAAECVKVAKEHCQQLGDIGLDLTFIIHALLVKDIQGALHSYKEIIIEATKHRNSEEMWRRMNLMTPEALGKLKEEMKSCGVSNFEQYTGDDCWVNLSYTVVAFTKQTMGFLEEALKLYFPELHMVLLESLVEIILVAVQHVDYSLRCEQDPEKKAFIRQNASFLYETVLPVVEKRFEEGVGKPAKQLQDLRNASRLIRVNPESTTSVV
inactive: [1] 0.048 | [2] 0.144 | [3] -0.042 | [4] -0.056 | [5] 0.05 | [6] 0.017 | [7] -0.012 | [8] 0.001 | [9] -0.053 | [10] -0.054

CTSH (UniProt P09668)
Sequence of UniProt P09668 (P09668 whole entry, looked up): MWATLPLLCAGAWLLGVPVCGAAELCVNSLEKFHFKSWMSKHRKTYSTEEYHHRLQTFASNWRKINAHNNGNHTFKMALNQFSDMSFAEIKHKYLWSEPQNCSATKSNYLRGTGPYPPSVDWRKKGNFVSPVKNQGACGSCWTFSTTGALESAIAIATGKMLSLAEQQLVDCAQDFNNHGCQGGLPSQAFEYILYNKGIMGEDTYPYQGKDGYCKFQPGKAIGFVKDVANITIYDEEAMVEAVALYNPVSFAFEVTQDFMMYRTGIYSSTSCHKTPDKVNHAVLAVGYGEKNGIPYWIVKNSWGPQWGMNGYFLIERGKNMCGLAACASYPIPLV
inactive: [1] 0.015 | [2] -0.054 | [3] 0.052 | [4] 0 | [5] -0.062 | [6] 0.048 | [7] 0.022 | [8] -0.011 | [9] 0.047 | [10] 0.057

CYB561A3 isoform 2 (UniProt Q8NBI2)
inactive: [1] -0.021 | [2] -0.016 | [4] 0.02 | [5] -0.005 | [6] 0.114 | [7] 0.043 | [8] -0.034 | [9] -0.01 | [10] 0.069

ELAC1 (UniProt Q9H777)
inactive: [1] 0.035 | [2] -0.068 | [3] 0.04 | [4] -0.061 | [5] 0.041 | [8] -0.021

DDX46 (UniProt Q7L014)
inactive: [1] 0.053 | [2] 0.23 | [3] 0.134 | [4] 0.081 | [5] 0.034 | [6] 0 | [7] -0.023 | [8] -0.022 | [9] -0.062 | [10] -0.141

DTWD2 (UniProt Q8NBA8)
inactive: [1] 0.017 | [2] 0.018 | [3] 0.014 | [4] -0.095 | [5] -0.124 | [6] 0.072 | [7] 0.065 | [8] 0.033 | [9] 0.066 | [10] -0.02

CUX1 isoform 3 (UniProt P39880)
inactive: [1] 0.013 | [2] 0 | [3] 0.034 | [4] -0.015 | [5] -0.008 | [6] 0.11 | [7] -0.074 | [8] 0.01 | [9] -0.003 | [10] 0.092

DPH5 isoform 5 (UniProt Q9H2P9)
inactive: [1] 0 | [2] 0.054 | [3] 0.093 | [4] 0.037 | [5] 0.022 | [6] 0.03 | [7] 0.041 | [8] 0.005 | [9] 0.004 | [10] 0.052

ELOVL7 (UniProt A1L3X0)
Sequence of UniProt A1L3X0 (A1L3X0 whole entry, looked up): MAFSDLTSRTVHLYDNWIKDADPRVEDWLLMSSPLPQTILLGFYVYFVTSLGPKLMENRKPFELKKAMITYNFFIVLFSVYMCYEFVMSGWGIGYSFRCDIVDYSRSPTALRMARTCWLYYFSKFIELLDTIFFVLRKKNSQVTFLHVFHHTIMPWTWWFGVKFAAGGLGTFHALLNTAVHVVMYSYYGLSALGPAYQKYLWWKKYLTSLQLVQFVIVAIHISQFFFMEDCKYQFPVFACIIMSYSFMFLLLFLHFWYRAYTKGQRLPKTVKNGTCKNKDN
inactive: [1] -0.008 | [2] 0.062 | [3] -0.065 | [4] 0.009 | [5] 0.182 | [8] -0.162 | [9] 0.078 | [10] 0.065

DCAF13 (UniProt Q9NV06)
inactive: [1] -0.085 | [2] -0.172 | [3] -0.441 | [4] 0.079 | [5] -0.114 | [6] -0.05 | [7] -0.034 | [8] -0.047 | [9] 0.044 | [10] -0.094

DEGS1 (UniProt O15121)
inactive: [1] -0.075 | [2] 0.076 | [3] -0.113 | [4] 0.145 | [5] 0.049 | [6] -0.003 | [8] -0.096 | [9] -0.245 | [10] 0.32

EXOC6 (UniProt Q8TAG9)
inactive: [1] 0.073 | [2] 0.127 | [3] 0.006 | [4] -0.025 | [5] 0.096 | [6] 0.076 | [7] 0.069 | [8] 0.003 | [9] -0.045 | [10] -0.042

EFCAB14 (UniProt O75071)
Sequence of UniProt O75071 (O75071 whole entry, looked up): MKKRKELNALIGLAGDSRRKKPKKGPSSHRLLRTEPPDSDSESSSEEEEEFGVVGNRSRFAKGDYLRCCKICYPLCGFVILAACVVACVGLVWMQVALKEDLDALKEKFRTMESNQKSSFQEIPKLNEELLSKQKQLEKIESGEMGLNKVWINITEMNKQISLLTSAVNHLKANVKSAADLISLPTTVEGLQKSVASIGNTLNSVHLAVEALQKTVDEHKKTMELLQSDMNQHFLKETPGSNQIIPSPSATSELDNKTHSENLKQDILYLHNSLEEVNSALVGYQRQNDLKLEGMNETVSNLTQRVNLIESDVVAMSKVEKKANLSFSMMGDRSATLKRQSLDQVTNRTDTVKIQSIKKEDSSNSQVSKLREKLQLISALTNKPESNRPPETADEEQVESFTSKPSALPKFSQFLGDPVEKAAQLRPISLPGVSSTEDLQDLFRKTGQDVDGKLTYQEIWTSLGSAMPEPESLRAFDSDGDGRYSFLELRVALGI
inactive: [1] 0.051 | [2] -0.053 | [3] 0.013 | [4] 0.024 | [5] -0.049 | [6] 0.033 | [7] 0.159 | [8] -0.119 | [9] 0.044 | [10] -0.032

EED, A0A5F9ZI63
inactive: [1] 0.056 | [2] 0.049 | [3] -0.04 | [4] 0.028 | [5] -0.1 | [6] 0.05 | [7] -0.036 | [8] -0.033 | [9] 0.032 | [10] 0.012

FAM207A (UniProt Q9NSI2)
Sequence of UniProt Q9NSI2 (Q9NSI2 whole entry, looked up): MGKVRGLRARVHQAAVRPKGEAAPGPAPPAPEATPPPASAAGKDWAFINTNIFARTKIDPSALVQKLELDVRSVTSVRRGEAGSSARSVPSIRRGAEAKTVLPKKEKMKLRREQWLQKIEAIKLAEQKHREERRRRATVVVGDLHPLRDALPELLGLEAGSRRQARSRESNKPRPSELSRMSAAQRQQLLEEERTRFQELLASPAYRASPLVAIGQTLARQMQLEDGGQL
inactive: [1] -0.082 | [2] -0.092 | [3] -0.039 | [4] -0.032 | [5] -0.204 | [6] -0.018 | [7] -0.027 | [8] 0.006 | [9] -0.159 | [10] -0.054

FAM177A1 isoform 2 (UniProt Q8N128)
inactive: [1] 0.048 | [2] 0.042 | [3] 0.038 | [4] 0.023 | [5] 0.036 | [6] 0.02 | [7] 0.024 | [8] -0.037 | [9] 0.109 | [10] 0.044

EXOC2 (UniProt Q96KP1)
inactive: [1] 0.07 | [2] 0.083 | [3] -0.027 | [4] -0.045 | [5] 0.05 | [6] 0.006 | [7] -0.013 | [8] 0.054 | [9] -0.014 | [10] -0.119

FAM117B (UniProt Q6P1L5)
Sequence of UniProt Q6P1L5 (Q6P1L5 whole entry, looked up): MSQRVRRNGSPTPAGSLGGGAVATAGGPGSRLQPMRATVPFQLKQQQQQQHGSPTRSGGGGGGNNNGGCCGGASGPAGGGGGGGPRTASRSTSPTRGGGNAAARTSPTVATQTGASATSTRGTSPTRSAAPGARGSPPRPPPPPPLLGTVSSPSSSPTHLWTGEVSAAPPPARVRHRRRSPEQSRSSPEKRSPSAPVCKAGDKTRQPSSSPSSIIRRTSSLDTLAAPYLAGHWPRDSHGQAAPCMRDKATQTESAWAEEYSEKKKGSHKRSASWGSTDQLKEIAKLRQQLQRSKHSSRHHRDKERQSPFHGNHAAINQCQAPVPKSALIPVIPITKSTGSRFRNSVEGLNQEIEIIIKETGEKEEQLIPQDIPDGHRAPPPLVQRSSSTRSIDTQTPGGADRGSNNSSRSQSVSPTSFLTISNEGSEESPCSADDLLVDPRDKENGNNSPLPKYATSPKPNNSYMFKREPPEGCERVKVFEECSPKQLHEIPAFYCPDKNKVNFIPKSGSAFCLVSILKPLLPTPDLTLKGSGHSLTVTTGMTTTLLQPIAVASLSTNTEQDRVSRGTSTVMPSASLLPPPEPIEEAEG
inactive: [1] 0.088 | [2] 0.053 | [3] -0.134 | [4] 0.079 | [5] 0.098 | [7] 0.151 | [8] 0.099 | [9] 0.165 | [10] 0.09

DDX11 (UniProt Q96FC9)
inactive: [1] 0.019 | [2] -0.041 | [3] 0.087 | [4] 0.005 | [5] 0.029 | [6] 0.034 | [7] 0.215 | [8] -0.027 | [9] 0.032 | [10] 0.072

DDX27 (UniProt Q96GQ7)
Sequence of UniProt Q96GQ7 (Q96GQ7 whole entry, looked up): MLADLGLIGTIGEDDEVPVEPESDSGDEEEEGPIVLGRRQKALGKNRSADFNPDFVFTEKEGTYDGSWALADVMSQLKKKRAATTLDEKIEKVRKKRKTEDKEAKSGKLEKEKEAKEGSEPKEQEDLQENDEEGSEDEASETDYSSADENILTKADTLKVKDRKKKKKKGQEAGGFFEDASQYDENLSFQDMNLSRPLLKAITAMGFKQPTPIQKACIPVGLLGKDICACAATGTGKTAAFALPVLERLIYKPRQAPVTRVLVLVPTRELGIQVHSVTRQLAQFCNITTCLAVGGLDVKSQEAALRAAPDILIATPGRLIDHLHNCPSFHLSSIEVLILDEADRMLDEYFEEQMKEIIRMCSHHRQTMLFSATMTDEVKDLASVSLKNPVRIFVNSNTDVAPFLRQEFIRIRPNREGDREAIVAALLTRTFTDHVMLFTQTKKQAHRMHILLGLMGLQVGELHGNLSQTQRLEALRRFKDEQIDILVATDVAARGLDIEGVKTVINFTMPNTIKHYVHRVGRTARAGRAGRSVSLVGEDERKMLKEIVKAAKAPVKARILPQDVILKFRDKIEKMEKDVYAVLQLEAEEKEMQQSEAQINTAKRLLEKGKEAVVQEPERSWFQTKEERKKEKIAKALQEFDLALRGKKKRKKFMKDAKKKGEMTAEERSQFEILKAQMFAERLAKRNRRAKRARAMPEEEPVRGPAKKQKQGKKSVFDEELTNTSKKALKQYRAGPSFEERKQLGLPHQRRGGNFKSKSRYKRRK
inactive: [1] 0.104 | [2] -0.116 | [3] -0.287 | [4] 0.015 | [5] 0.059 | [7] -0.039 | [8] 0.025 | [9] -0.064 | [10] -0.259

FAM241A (UniProt Q8N8J7)
Sequence of UniProt Q8N8J7 (Q8N8J7 whole entry, looked up): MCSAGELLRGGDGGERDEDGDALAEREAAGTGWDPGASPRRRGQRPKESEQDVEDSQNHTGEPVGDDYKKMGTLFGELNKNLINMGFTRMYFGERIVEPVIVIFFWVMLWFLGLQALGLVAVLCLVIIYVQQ
inactive: [1] -0.012 | [2] -0.005 | [4] 0.044 | [5] -0.076 | [6] 0.043 | [7] -0.014 | [8] 0.012 | [9] 0.016 | [10] 0.045

EIF2AK3 (UniProt Q9NZJ5)
inactive: [1] 0.056 | [2] 0.022 | [3] 0.091 | [4] -0.222 | [5] 0.421 | [6] -0.311 | [8] -0.016 | [9] 0.148 | [10] 0.075

DCTPP1 (UniProt Q9H773)
inactive: [1] 0.01 | [2] -0.07 | [3] 0.14 | [4] -0.039 | [5] -0.073 | [6] 0.035 | [7] 0.194 | [8] 0.012 | [9] -0.021 | [10] -0.054

EZH2 isoform 2 (UniProt Q15910)
Sequence of UniProt Q15910 (Q15910 whole entry, looked up): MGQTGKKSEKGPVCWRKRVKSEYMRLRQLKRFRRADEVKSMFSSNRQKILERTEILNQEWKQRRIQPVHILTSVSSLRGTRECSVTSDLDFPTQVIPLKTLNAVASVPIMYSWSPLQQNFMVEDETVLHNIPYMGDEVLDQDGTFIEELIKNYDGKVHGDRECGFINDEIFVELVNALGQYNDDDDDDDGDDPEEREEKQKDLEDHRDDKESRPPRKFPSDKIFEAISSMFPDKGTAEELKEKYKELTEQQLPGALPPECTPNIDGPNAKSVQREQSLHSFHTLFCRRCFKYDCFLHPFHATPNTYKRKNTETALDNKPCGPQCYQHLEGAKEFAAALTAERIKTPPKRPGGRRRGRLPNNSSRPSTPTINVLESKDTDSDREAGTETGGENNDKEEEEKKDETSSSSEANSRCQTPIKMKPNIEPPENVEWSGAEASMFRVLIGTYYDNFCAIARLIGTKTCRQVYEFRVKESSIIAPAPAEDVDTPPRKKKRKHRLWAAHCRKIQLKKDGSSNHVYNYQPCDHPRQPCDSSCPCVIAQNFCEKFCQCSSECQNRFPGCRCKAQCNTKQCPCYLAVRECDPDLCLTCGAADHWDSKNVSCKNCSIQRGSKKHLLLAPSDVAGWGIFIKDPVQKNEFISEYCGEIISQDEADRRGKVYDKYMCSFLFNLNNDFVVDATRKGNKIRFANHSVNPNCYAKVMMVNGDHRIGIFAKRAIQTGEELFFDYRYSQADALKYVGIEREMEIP
inactive: [1] -0.036 | [2] 0.129 | [3] 0.163 | [4] 0.084 | [5] 0.046 | [6] 0.048 | [8] 0.054 | [9] -0.106 | [10] -0.062

ESS2 (UniProt Q96DF8)
inactive: [1] -0.057 | [2] -0.05 | [3] -0.013 | [4] 0.046 | [5] -0.083 | [6] 0.04 | [7] -0.055 | [8] -0.071 | [9] -0.008 | [10] 0.096

DNAJC19 (UniProt Q96DA6)
Sequence of UniProt Q96DA6 (Q96DA6 whole entry, looked up): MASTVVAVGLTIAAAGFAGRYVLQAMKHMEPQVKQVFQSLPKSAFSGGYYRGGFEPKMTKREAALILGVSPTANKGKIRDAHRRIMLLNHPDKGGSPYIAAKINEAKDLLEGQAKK
inactive: [1] -0.009 | [2] 0.014 | [3] 0.055 | [4] 0.001 | [5] -0.005 | [6] 0.04 | [7] 0.052 | [8] -0.022 | [9] -0.012 | [10] 0.016

DBR1 (UniProt Q9UK59)
Sequence of UniProt Q9UK59 (Q9UK59 whole entry, looked up): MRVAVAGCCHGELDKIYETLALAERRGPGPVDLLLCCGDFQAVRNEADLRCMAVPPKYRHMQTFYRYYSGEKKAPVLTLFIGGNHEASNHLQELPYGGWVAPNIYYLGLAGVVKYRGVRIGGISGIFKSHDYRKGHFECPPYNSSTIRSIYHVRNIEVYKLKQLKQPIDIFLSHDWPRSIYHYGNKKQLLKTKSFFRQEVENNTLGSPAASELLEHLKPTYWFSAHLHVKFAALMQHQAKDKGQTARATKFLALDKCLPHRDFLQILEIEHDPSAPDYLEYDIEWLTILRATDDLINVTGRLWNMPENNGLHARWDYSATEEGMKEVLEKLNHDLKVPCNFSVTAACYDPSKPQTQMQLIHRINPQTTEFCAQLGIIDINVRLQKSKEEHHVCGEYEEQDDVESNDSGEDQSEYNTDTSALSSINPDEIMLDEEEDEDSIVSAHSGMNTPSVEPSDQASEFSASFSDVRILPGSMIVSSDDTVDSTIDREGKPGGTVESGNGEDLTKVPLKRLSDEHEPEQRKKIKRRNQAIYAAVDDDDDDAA
inactive: [1] 0.031 | [2] 0.042 | [3] -0.052 | [4] 0.025 | [5] -0.033 | [6] 0.002 | [7] 0.069 | [8] 0.006 | [9] -0.026 | [10] 0.044

From the supplement of paper PMC10849652
